Results filed as inconclusive are left out. A call without a number means that no potency is given here. Calls of active or inactive are those of the source. Calls follow the shape of the full dose curve.
Experiment: p53 small molecule agonists, cell-based qHTS assay with human liver microsomes: qHTS cell viability counter screen (AID 1963579); also: nearly all actives have a fitted effect of over 45% in size
Conditions: p53RE-bla HCT-116 viability, ATP luminescence, 16 h, HLM; series mostly up to 66 µM
Method in brief: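 Metabolically activated exposure: compounds, human liver microsomes and NADPH (0.5 mg/mL final apiece) were added to p53RE-bla cells seeded 5 h earlier, left 16 h at 37 C, and then assessed for viability by CellTiter-Glo luminescence.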
Potency is read from the fitted curve at half-maximal effect.

Row | SMILES | activity change, negative = cytotoxicity | Potency
1 | O=C(OC[C@H]1O[C@@H](OC(=O)c2cc(O)c(O)c(OC(=O)c3cc(O)c(O)c(O)c3)c2)[C@H](OC(=O)c2cc(O)c(O)c(OC(=O)c3cc(O)c(O)c(O)c3)c2)[C@@H](OC(=O)c2cc(O)c(O)c(OC(=O)c3cc(O)c(O)c(O)c3)c2)[C@@H]1OC(=O)c1cc(O)c(O)c(OC(=O)c2cc(O)c(O)c(O)c2)c1)c1cc(O)c(O)c(OC(=O)c2cc(O)c(O)c(O)c2)c1 | 8.38% [at 13.5 µM] (inactive) | 
2 | COC(=O)CC(C)CCC=C(C)C (centres undefined) |  | 45.8 µM (active)
3 | CC(C)n1nc(-c2cc3cc(O)ccc3[nH]2)c2c(N)ncnc21 |  | inactive
4 | CNCc1ccc(NC(=O)c2c[nH]c3c2C(=O)CCC3)cc1 |  | inactive
5 | CCOC(=O)COc1ccc2c(C)c(CCN(CC)CC)c(=O)oc2c1Cl |  | inactive
6 | Cc1cccc(C)c1NC(=O)CN1CCN(CCCC(c2ccc(F)cc2)c2ccc(F)cc2)CC1 |  | inactive
7 | CC(CN)CC(C)(C)CCN (centres undefined) |  | inactive
8 | Cc1cc(NC(=O)C(=O)O)cc(C)c1Oc1ccc(O)c2c1CCC2 |  | inactive
9 | OCCCS |  | inactive
10 | Cc1cc(=O)oc2cc(N(C)C)ccc12 |  | inactive
11 | CC[C@H]1CC[C@H](NCc2cc3c(cc2OC)[C@H]2C[C@H]2C(=O)N3C)[C@H](c2ccccc2)N1 |  | inactive
12 | C=CC(=O)OCC1CC2CC1C1CCC(COC(=O)C=C)C21 (centres undefined) |  | 40.8 µM (active)
13 | CCc1c(C(=O)NN2CCCCC2)nn(-c2ccc(Cl)cc2Cl)c1-c1ccc(Br)cc1 |  | 40.8 µM (active)
14 | C=CC(=O)OCCCCCCOC(=O)C=C |  | inactive

— PubChem BioAssay (Tox21)
